AmpC inh detg: blocks E. coli AmpC beta-lactamase in detergent assay. Potency, µM (doses to about 114 µM), actives largely listed as inhibitors. P00811. AmpC hydrolysis of nitrocefin, absorbance 480 nm, 0.01% Triton. AID 485294. 370,000 tested, 0.041% active; further: nearly all actives have a fitted effect of over 25% in size
Target sequence (P00811 whole entry, looked up): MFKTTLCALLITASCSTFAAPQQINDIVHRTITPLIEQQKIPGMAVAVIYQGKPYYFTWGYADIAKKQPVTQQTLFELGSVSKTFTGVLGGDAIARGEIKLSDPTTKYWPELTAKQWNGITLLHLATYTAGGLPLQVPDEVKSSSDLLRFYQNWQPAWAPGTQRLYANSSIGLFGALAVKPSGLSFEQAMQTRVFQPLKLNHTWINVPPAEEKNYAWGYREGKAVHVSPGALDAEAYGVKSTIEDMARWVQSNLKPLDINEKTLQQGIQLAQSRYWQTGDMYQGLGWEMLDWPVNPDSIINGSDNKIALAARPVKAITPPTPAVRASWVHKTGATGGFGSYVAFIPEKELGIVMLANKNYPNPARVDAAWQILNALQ
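AmpC (5.3 nM in the dispensed reagent) in 20 mM phosphate pH 7.0 with 0.01% (detergent screen) or 0.0001% Triton X-100 was preincubated with compounds for 15 min at room temperature. Nitrocefin was then added from an 800 uM solution, and hydrolysis was followed at 480 nm.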
SARS PLP yeast: SARS-CoV PLP inhibition in yeast | S. cerevisiae expressing SARS-CoV PLpro, growth rescue | AID 485353 | Potency, µM (series often up to 32.9 µM), most hits filed as activators | 330,000 tested, 0.19% active; calls by dose curve; further: nearly all actives have a fitted effect of over 55% in size
Pf growth 96h: P. falciparum growth inhibition at 96 hour, primary screen for plastid delayed-death inhibitors. P. falciparum luciferase reporter growth, 96 h. Potency, µM (series often up to 28.7 µM), most hits filed as inhibitors. 320,000 tested, 6.9% active. AID 504834
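P. falciparum expressing integrated firefly luciferase, in erythrocytes at 2% hematocrit, 0.05% parasitemia, incubated with compounds 96 h at 37 C, 5% CO2. Growth inhibition read as loss of luminescence; two-generation exposure targets delayed-death apicoplast inhibitors.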
AmpC inh no detg: AmpC beta-lactamase inhibition without detergent | P00811 | AmpC nitrocefin hydrolysis, absorbance 480 nm, 0.0001% Triton | Potency, µM (titrated, usually from 57.1 µM), usual class: inhibitors | 330,000 tested, 0.52% active | AID 485341; further: nearly all actives have a fitted effect of over 20% in size
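20 mM phosphate pH 7.0 + 0.01% (detergent screen) or 0.0001% Triton X-100; 5.3 nM AmpC reagent; cpd preinc 15 min RT; nitrocefin (800 uM stock) to start; A480 q20 s × 4 min; Activity was normalised to no-enzyme and no-compound control wells.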
Pf growth 48h: inhibits P. falciparum growth in the first generation, 48 h; P. falciparum luciferase growth in erythrocytes, 48 h; Potency, µM (titrated, usually from 28.7 µM), hits mostly inhibitors; 310,000 tested, 5.9% active; AID 504832
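In quantitative HTS format, infected erythrocytes bearing luciferase-reporter parasites were treated for a single generation at 37 C. Luminescence after adding detection reagent served as the growth measure.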
Sm TGR inh: blocks Schistosoma mansoni thioredoxin glutathione reductase; purified TGR, DTNB reduction, TNB absorbance 405 nm; Potency, µM (highest dose often 114 µM), hits mostly inhibitors; AID 485364; Q962Y6; 360,000 tested, 3% active; further: nearly all actives have a fitted effect of over 60% in size
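First, TGR (20 nM dispensed) and NADPH were mixed with compound. Second, a 15 min room-temperature incubation followed. Third, further NADPH and then DTNB were added to start the reaction. Finally, TNB absorbance was monitored kinetically.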
Of the large screens only hits and unclear results are named; the others gave an inactive call; ! = a repeat was not active. A selection: hits, their analogues and other compounds. The true share with any hit is near 12%. Unless noted, the call rests on the fitted dose curve; in most records, active means well fitted curve in the direction sought with a large enough effect; inconclusive means small, poorly fitted or top-dose-only effect, or another doubt; inactive means no such curve, though single readings can be large; an effect the other way counts as inactive or inconclusive.

O=C(Nc1ccccc1CC[N+](=O)[O-])N1CCN(c2ccccc2)CC1	Pf growth 96h 12µM, Pf growth 48h 10µM, Sm TGR inh 2.2µM
C[C@@H](C(=O)NC1CCCCC1)N1C(=O)N2CCc3c([nH]c4ccccc34)[C@@]2(C)C1=O	Pf growth 96h inconclusive
CCCCN(C)CCNC(=O)Cn1ncc2c(=O)oc3ccc(C)cc3c21	none (no result: Pf growth 48h)
CCCCCCCN1CCC(=O)N([C@H](CO)c2ccccc2)CC1	none
O=C(Nc1nc(-c2ccc3c(c2)OCCO3)cs1)c1ccc(S(=O)(=O)N2CCCCC2)cc1	AmpC inh detg inconclusive, Pf growth 96h inconclusive, Pf growth 48h 12µM
O=S(=O)(c1ccc(F)c(F)c1)N1CCC2(CC1)OCCO2	none
CCOc1cc(CNc2ccc(O)cc2)ccc1OCc1ccc(Cl)cc1Cl	Pf growth 96h inconclusive, AmpC inh no detg inconclusive, Pf growth 48h inconclusive, Sm TGR inh inconclusive
COc1cccc(CNC(=O)Cn2nc(C)n3c(cc4cc(C)ccc43)c2=O)c1OC	none (no result: SARS PLP yeast, Pf growth 96h, AmpC inh no detg, Pf growth 48h)
Clc1cccc(CON/C=N/c2ncnc3sccc23)c1	Pf growth 48h inconclusive
CCCN1C(=O)S/C(=C\c2ccc(N3CCOCC3)cc2C)C1=O	none
Cc1ccc(S(=O)(=O)N2CCOCC2)cc1C(=O)OCC(=O)NC1CCCC(C)C1C (centres undefined)	Pf growth 96h inconclusive, Pf growth 48h inconclusive
CSCCC(NS(=O)(=O)c1ccc(C)cc1)C(=O)NC1CCCCCC1 (centres undefined)	Pf growth 96h inconclusive, Pf growth 48h 9.3µM
CC(C)c1ccc(C2c3[nH]c4ccccc4c3C[C@H]3C(=O)N(c4ccccc4C(=O)N4CCC[C@H]4C(=O)O)C(=O)N23)cc1 (some centres undefined)	Pf growth 96h inconclusive, Pf growth 48h 6.6µM
COC(=O)c1ccc(N2CCN(S(=O)(=O)c3c(C)cc(C)cc3C)CC2)c([N+](=O)[O-])c1	Pf growth 96h inconclusive, Pf growth 48h 11.7µM
CCOc1c(C)cnc2c1c(=O)n(CC(=O)NCC1CCCO1)c(=O)n2C (centres undefined)	AmpC inh detg inconclusive (no result: SARS PLP yeast)
Oc1ccccc1N=N/C(=N/Nc1ccccc1O)c1ccccc1	Pf growth 96h 8.3µM, Pf growth 48h 4.1µM
Cc1ccc(OCC(=O)Nc2ccc(S(=O)(=O)N3CCOCC3)cc2)c(C)c1	Pf growth 48h inconclusive
COc1ccc(CNC(=O)CCC2N=C3c4ccccc4N=C(SCc4cccc(F)c4)N3C2=O)cc1 (centres undefined)	none (no result: SARS PLP yeast, Pf growth 96h, AmpC inh no detg, Pf growth 48h)
O=C1c2ccccc2C(=O)N1CC#CCN1CCN(C(c2ccccc2)c2ccccc2)CC1	Sm TGR inh 50µM (no result: Pf growth 96h)
Cc1ccccc1OCCC(=O)N(CC(C)C)c1c(N)n(Cc2ccccc2)c(=O)[nH]c1=O	Pf growth 96h inconclusive, Pf growth 48h 12µM
CCOC(=O)CSc1nnc(-c2c[nH]c3ccccc23)n1CC	none (no result: Pf growth 48h)
CCNc1ccccc1CP(=O)(c1ccccc1)c1ccccc1O (centres undefined)	Pf growth 96h 11.7µM, Pf growth 48h 13.1µM, Sm TGR inh 0.501µM
COc1ccc(OCC2c3cc(OC)c(OC)cc3CCN2C(=O)c2ccc(F)cc2)cc1 (centres undefined)	none (no result: SARS PLP yeast, Pf growth 96h, AmpC inh no detg, Pf growth 48h)
COc1cccc(C2c3[nH]c4ccccc4c3C[C@H]3C(=O)N(c4ccccc4C(=O)N4CCC(C(=O)O)CC4)C(=O)N23)c1 (some centres undefined)	Pf growth 96h inconclusive, Pf growth 48h inconclusive
Cc1c(C)n(Cc2ccccc2)c2ncnc(Cl)c12	none
COc1ccc(-n2sc3ccc(F)cc3c2=O)cc1	Pf growth 48h 4.1µM
CCN(CC)C(=O)Oc1ccc2c(c1)O/C(=C\c1ccco1)C2=O	none
CC1CCCC(NC(=O)COC(=O)c2cc(S(=O)(=O)N3CCCCC3)ccc2N2CCOCC2)C1C (centres undefined)	Pf growth 96h 5.2µM (no result: Pf growth 48h)
CC(=O)N1CC=C2C(C#N)=C(N)C(C#N)(C#N)C(CCc3ccccc3)C2C1 (centres undefined)	Sm TGR inh 40µM
CCNc1nc(=S)nc(NCc2ccccc2)[nH]1	none
N#Cc1cn(Cc2ccncc2)c(=O)[nH]c1=O	none
CCC(C)Sc1cccc(-c2nc3ccccn3c2NCc2ccccc2)c1 (centres undefined)	none (no result: AmpC inh detg, Pf growth 96h, Pf growth 48h, Sm TGR inh)
O=C(N/N=C(\CC(=O)c1cccs1)C(F)(F)F)c1ccncc1	Pf growth 96h inconclusive, Pf growth 48h 0.23µM
CNCCC=C1c2ccccc2CCc2ccccc21	AmpC inh detg inconclusive, Pf growth 96h 9.5µM, Pf growth 48h 11µM
Cc1ccccc1OCCC(=O)Nc1ccc(S(=O)(=O)N(C)C2CCN(C)CC2)cc1	AmpC inh detg inconclusive, Pf growth 96h 3.7µM, Pf growth 48h 2.9µM
CC(=O)[C@H]1CC[C@H]2[C@@H]3CCC4=CC(=O)CC[C@]4(C)[C@H]3CC[C@]12C	Pf growth 96h 10µM, Pf growth 48h inconclusive
CSCCC(NS(=O)(=O)c1ccc(C)cc1)C(=O)N1CCN(C(c2ccccc2)c2ccccc2)CC1 (centres undefined)	Pf growth 96h 6.6µM, Pf growth 48h 3.7µM
COc1ccc(C(=O)N2CCCC2=O)cc1	Pf growth 96h 13µM!
N#C/C(N=Nc1ccccc1O)=N\Nc1ccccc1O	Pf growth 96h inconclusive, Pf growth 48h inconclusive
Nc1sc2c(c1C(=O)NC1CCS(=O)(=O)C1)CCC2 (centres undefined)	Sm TGR inh inconclusive (no result: Pf growth 96h)
O=C(CSc1n[nH]c(=O)n1-c1ccc2c(c1)OCCO2)Nc1ccccc1	none
Cc1ccc(C)c(NC(=O)Cn2c(=O)n(CCC(C)C)c(=O)c3cccnc32)c1	none (no result: SARS PLP yeast, Pf growth 96h, AmpC inh no detg, Pf growth 48h)
CN1CCC(N(C)S(=O)(=O)c2ccc(NC(=O)Cc3ccc(F)cc3)cc2)CC1	Pf growth 96h inconclusive
CNCc1c(OCc2ccccc2)ccc2ccccc12	Pf growth 96h inconclusive, Pf growth 48h inconclusive
CC1CC(C)CN(S(=O)(=O)c2ccc3c(c2)oc(=O)n3CC(=O)NCc2cccnc2)C1 (centres undefined)	Pf growth 96h 10µM, Pf growth 48h inconclusive
CSc1cccc(NC(=O)N2CCCC(CNS(=O)(=O)Cc3ccccc3)C2)c1 (centres undefined)	Pf growth 96h 9.3µM
O=C(CSc1oc(-c2ccco2)nc1S(=O)(=O)c1ccc(Cl)cc1)NCC1CCCO1 (centres undefined)	Pf growth 96h inconclusive, Sm TGR inh 50µM (no result: Pf growth 48h)
Cc1cc(O)cc2c1C(=O)/C(=C/c1ccco1)O2	Sm TGR inh 32µM
Cc1cccc(CSCCNC(=O)CN(c2ccccc2)S(=O)(=O)N(C)C)c1	none (no result: SARS PLP yeast, Pf growth 96h, AmpC inh no detg, Pf growth 48h)
CCCc1cc(=O)oc2c3c(cc(OCC(=O)NCCN4CCOCC4)c12)OC(C)(C)CC3	AmpC inh detg inconclusive, Pf growth 96h 9.3µM, Pf growth 48h inconclusive
CCn1cc(C(=O)O)c(=O)c2cc(F)c(N3CCN(C(=S)NC(=O)c4ccccc4F)CC3)cc21	Pf growth 96h 6.6µM, Pf growth 48h 4.1µM
Cc1cc2c(cc1C)[n+](C)cn2CC(O)COCc1ccccc1 (centres undefined)	Pf growth 96h inconclusive
Cc1cccc(NC(=S)N2CCN(S(=O)(=O)c3cccc(F)c3)CC2)c1	Pf growth 96h inconclusive, Pf growth 48h 13µM

Screening results: PubChem, National Center for Advancing Translational Sciences (NCATS)
